# Bioassay records as filed in PubChem BioAssay.
# Tgondii IFNg – blocks Toxoplasma gondii growth in the presence of IFN-gamma | Toxoplasma gondii growth in IFN-gamma-treated host cells; stronger effect = lower value | activity change, negative = inhibition, % (concentration not given with the values) | actives 3.8% (n = 69,000) | AID 1259416; in the data active = activity change below about -70%, passing the limit was not always enough;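 also: host cells are HeLa cells infected with Toxoplasma gondii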
# * = called active by the depositor; i = inactive; ! = not active in a repeat. Many of the other results were omitted from the sample, so hits are more common in it than they were.
SMILES,Tgondii IFNg
Cc1cc(C)c(S(=O)(=O)N2CCC3(CC2)Nc2cc(F)ccc2-n2cccc23)c(C)c1,28
COc1cc(/C=C/C(=O)N2CCN(CC(=O)N3CCCC3)CC2)cc(OC)c1OC,13
COc1cccc(-c2ccc3c(c2)O[C@@H](CN(C)Cc2cccnc2)[C@H](C)CN([C@@H](C)CO)S3(=O)=O)c1,-95*
CC(C)CNC(=O)[C@H]1C[C@H]2CN(CC3CC3)C[C@H]1O2,77
CCCCN(CC)C(=O)c1ccc(-c2nc(CN3CCN(c4ccccc4)CC3)c(C)o2)cc1,-69
CCN(CC)C(=O)c1cc(=O)n(CC(=O)Nc2cccc(Cl)c2C)c2ccccc12,-51
CCSc1nc(CC(=O)NCCC2CCCCN2C)cs1 (centres undefined),-67
Cc1ccc(C)c(NC(=O)C(=O)NCCc2csc(-c3cccc(F)c3)n2)c1,-101*
Cc1oc(-c2ccc(NC(=O)c3ccccc3Br)cc2)nc1Cn1cccn1,-94*
CCC(CC)n1ncc(C)c1NC(=O)CCc1c(C)[nH]c2ccccc2c1=O,-17
COc1ccccc1-c1noc(C)c1-c1nn2c(-c3cccs3)nnc2s1,20
COc1cccc(CN2[C@H](CO)[C@@H](c3ccccc3)C23CN(C(=O)C2CCCCC2)C3)c1,-41
CN(C/C=C/C#CC(C)(C)C)Cc1cccc2ccccc12,-19
COCC(c1ccccn1)N(C)C(=O)CC(=O)Nc1cc(C)cc(C)c1 (centres undefined),6
COC1CCN(Cc2cn(Cc3ccccc3)nc2-c2cc3ccccc3o2)CC1,-66
CCOCC1COCCC12CCN(C(=O)CCc1ccccc1)CC2 (centres undefined),-1
CC(C)Nc1ncnc2c1cnn2-c1ccc(Cl)cc1,-73*
Cc1ccc(S(=O)(=O)Nc2ccc3c(c2)C(=O)N([C@@H](C)CO)C[C@H](C)[C@@H](CN(C)S(=O)(=O)c2cccs2)OCCCC[C@H](C)O3)cc1,-99*
Cc1nc2sc3c(c2c(=O)[nH]1)CCC3,11
CCN1c2cc(C)ccc2-n2cccc2C12CCN(S(=O)(=O)c1ccc(C(C)(C)C)cc1)CC2,9
O=C(CCCN1CCC(O)(c2cccc(C(F)(F)F)c2)CC1)c1ccc(F)cc1,-36
Cn1nnnc1SCC(=O)N1CCOCC1,-3
COc1ccc(C(=O)NCCc2csc(-c3ccc(Cl)cc3)n2)c(OC)c1,-85*
CNC(=O)N1CCC2(COCc3c(C)nc(N(C)C)nc32)C1 (centres undefined),-1
O=C1c2ccccc2N2C(=O)c3ccccc3C2N1Cc1ccco1 (centres undefined),12
SMILES,Tgondii IFNg
COc1ccc(C(=O)c2sc(=S)n(-c3ccccc3)c2N)cc1,325
Nc1ccc(-c2ccc3ncc4ccc(=O)n(-c5cccc(C(F)(F)F)c5)c4c3c2)cn1,-76*
O=C(c1ccccn1)N1CCCC2(C1)Nc1cccnc1NC2=NC1CCCC1 (centres undefined),75
CCCCOc1ccc(C(=O)NCCc2csc(-c3ccc(OC)cc3)n2)cc1,-110*
CCSc1nsc(NC(=O)CN2CCC(Oc3cccc(F)c3)CC2)n1,12
COc1cc(COc2cc(N)c(Cl)cc2C(=O)CCC2CCN(CCNS(C)(=O)=O)CC2)cc(OC)c1,-24
COc1ccc(C2(C(=O)N3CCNC(C(=O)O)C3)CC2)cc1 (centres undefined),12
CC1CNCCN1S(=O)(=O)c1cccc2cnccc12 (centres undefined),-6
COC(=O)c1ccc2c(C(=Nc3ccc(N(C)C(=O)CN4CCN(C)CC4)cc3)c3ccccc3)c(O)[nH]c2c1,-78*
COCCN1C(=O)CCc2cc(NS(=O)(=O)c3ccc4c(c3)CCC4)ccc21,-63
CN(Cc1cc2n(n1)CCCNC2)Cc1cc(-c2ccncc2)no1,2
COc1cc(-c2coc3cc(OC)c(OC)c(OC)c3c2=O)cc(OC)c1OC,2
O=C(c1cccc(F)c1)N1CCc2c([nH]c3ccccc23)C1c1ccc(F)cc1 (centres undefined),141
Cn1cc(C(=O)C2CCN(C(=O)c3ccc(-c4ccccc4C(F)(F)F)o3)CC2)c(N)n1,0
COc1ccc(Oc2ccc(C(=O)NCCc3ccccn3)cc2)cc1,-54
Cc1ccc(CN2CC[C@@H]3O[C@@H](C(=O)NCc4ccco4)CC[C@@H]32)o1,-3
O=c1ccc2c(OCCCCOc3ccccc3)c3ccoc3cc2o1,2
CC(C)c1cc(C(=O)N(Cc2ccsc2)CC2CCCO2)no1 (centres undefined),-7
O=C(NCC1CC1)[C@H]1[C@H](CO)[C@H]2Cn3c(ccc(C4=CCCC4)c3=O)[C@H]2N1C(=O)C1CC1,-1
COc1cccc(-c2nc(Cn3nnc(C(=O)Nc4cc(C)cc(C)c4)c3C)c(C)o2)c1OC,-105*
Cn1c(Oc2ccc3c(c2)OCO3)nc2c1c(=O)n(Cc1ccc(F)cc1)c(=O)n2C,-15
Cc1nc2ccc(CC(=O)N3CCC4(CC3)CNC(=O)C4)cc2[nH]1,8
FC(F)(F)c1ccc(-c2noc(/C=C/c3ccccc3)n2)cc1,81
CCOc1ccc2oc(=O)cc(CSc3nc4ccccc4c(=O)[nH]3)c2c1,-12
CCOC[C@H]1CCC2C(CCN2C(=O)CCc2ccccc2)O1 (some centres undefined),164
SMILES,Tgondii IFNg
Cc1ccc(CCNC(=O)c2nc(N3CCOCC3)c3ccccc3n2)cc1,-84*
O=C(c1cc2ccccc2[nH]1)N1CCC2(CC1)Nc1ccccc1-n1cccc12,-48
Cc1cccc(S(=O)(=O)N2CCc3nc(-c4cnn(C)c4)nc(NC4CC4)c3C2)c1,-94*
Cc1ccccc1-c1nc(CN2CCN(C(=O)Nc3ccccc3C(F)(F)F)CC2)c(C)o1,0
Cc1cc(Br)ccc1NC(=O)Cn1ncc2c(N3CCC(C)CC3)ncnc21,-48
C[C@@H]1CN([C@H](C)CO)C(=O)c2cc(C#Cc3ccccc3)cnc2O[C@@H]1CN(C)C(=O)c1ccccc1,17
Cc1ccc2c(C)c(C(=O)N3CCC4(CN(C)C(=O)O4)C3)oc2c1 (centres undefined),4
CNC(=O)c1ccc(-c2nc(CN3CCN(S(=O)(=O)c4ccc(C)cc4C)CC3)c(C)o2)cc1,-66
Cc1ccc(/C(=C\CN2CCCC2)c2ccccn2)cc1,0
CO/N=C(\C(=O)N[C@@H]1C(=O)N2C(C(=O)O)=C(C[n+]3ccn4ncccc43)CS[C@H]12)c1nsc(N)n1,16
CCCc1ccc(CN2CCN(Cc3cccc(F)c3)CC2)o1,-13
O=C1CCN(Cc2ccccc2)C(=S)N1,-30
O=C(NC1CCC12CCN(C(=O)c1ccco1)CC2)c1cnccn1 (centres undefined),3
Cc1cnc(-c2nnc(C3CCN(C(=O)C4OCCc5ccccc54)C3)o2)cn1 (centres undefined),-25
COc1cccc(C(=O)NCCc2csc(-c3ccc(Cl)cc3)n2)c1,22
CC(C)C(=O)N1CCC2(CC1)Nc1ccc(Cl)cc1-n1cccc12,45
O=C1CSC(=O)N1CCS(=O)(=O)c1ccc(Cl)cc1,-1
CCn1c(C2CCN(Cc3ccc4cc(F)ccc4n3)CC2)nn(C)c1=O,14
Cc1ccc(CNC(=O)C2(C)CCC(=O)N2CCc2c[nH]c3ccccc23)cc1 (centres undefined),3
CCOc1ncccc1-c1ccc(C)nc1N,-90*
O=C(CN1CCC(n2nnc3cc(C(F)(F)F)ccc32)CC1)N1CCc2ccccc21,-81*
